Hits are enriched below; roughly 6.9% of the tested compounds scored in any of these assays.
Mdm2 MdmX PPI – human Mdm2/MdmX binding inhibition. SaOS-2 split-luciferase Mdm2/MdmX complementation, luminescence. 330,000 compounds, 3% hits. O15151+Q00987. inhibition, % at 8 µM. AID 485346;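 active means inhibition of at least 50% at 8 µM in the primary screen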
Target sequence (O15151 whole entry, looked up): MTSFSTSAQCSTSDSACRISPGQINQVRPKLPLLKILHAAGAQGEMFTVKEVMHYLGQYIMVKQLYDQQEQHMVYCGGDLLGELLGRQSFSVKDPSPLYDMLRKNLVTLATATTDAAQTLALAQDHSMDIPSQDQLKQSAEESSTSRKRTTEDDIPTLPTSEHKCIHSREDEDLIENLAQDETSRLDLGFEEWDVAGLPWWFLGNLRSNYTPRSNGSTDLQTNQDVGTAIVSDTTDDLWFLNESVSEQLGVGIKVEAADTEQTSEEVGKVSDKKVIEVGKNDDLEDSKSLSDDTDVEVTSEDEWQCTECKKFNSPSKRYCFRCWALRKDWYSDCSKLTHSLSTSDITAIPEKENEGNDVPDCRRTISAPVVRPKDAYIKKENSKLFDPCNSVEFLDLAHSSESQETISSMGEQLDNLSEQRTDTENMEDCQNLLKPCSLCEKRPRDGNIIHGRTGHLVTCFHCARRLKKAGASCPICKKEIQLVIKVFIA
Target sequence (Q00987 whole entry, looked up): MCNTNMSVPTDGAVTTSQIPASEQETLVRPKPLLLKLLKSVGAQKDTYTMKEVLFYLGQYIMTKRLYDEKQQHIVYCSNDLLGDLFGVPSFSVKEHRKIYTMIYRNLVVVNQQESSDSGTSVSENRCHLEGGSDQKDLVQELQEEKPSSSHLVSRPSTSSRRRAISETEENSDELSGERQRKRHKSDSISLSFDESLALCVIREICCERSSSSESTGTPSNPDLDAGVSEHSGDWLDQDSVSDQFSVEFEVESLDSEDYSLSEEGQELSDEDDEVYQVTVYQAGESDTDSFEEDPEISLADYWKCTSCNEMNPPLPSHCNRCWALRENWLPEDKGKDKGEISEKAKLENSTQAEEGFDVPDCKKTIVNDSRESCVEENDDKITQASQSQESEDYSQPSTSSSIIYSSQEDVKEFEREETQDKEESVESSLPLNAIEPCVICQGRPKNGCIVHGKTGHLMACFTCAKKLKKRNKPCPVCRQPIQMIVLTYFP
CSC inhib – cancer stem cell inhibition. 300,000 compounds, 1.1% hits. AID 2717. inhibition, % at 7.5 µM. cancer stem cell-like cells viability, luminescence; in the data active means inhibition above about 75%; tested in HMLE shEcad cells
NR3A LBD binder – modulates the human NR3A ligand-binding domain. 340,000 compounds, 2.5% hits. Tm shift relative to glycine control, % at 25 µM. AID 1259313. NR3A LBD differential scanning fluorimetry, Tm shift; 0% = protein alone, 100% = glycine-bound protein;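 active means melting temperature shift of at least 10% of the positive control shift, at one fixed dose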
SKKanGAS inh – inhibitors of SKKanGAS S. pyogenes growth in kanamycin (SK-promoter or general growth effect); BacTiter-Glo, 6 h; inhibition, % at 7.5 µM; 300,000 compounds, 1.3% hits; AID 1662;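 active means mean replicate score, as percent of positive control median, at least 50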;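 further: strain carries kanamycin resistance gene driven by streptokinase promoter and grows in 40 µg/ml kanamycin; loss of luminescence reflects streptokinase promoter inhibition or plain growth inhibition; 0% = median of DMSO wells and 100% = positive control at its reference dose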
Beta apoptosis – blocks beta cell apoptosis; 300,000 compounds, 0.8% hits; INS-1E cytokine-induced death, ATP luminescence, 48 h; percent of positive-control rescue, neutral wells zero; protection from apoptosis, % (concentration not given with the values); AID 435005;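 active means Every replicate reaches about 75%, or at least half do and their mean reaches it too, limit read from the data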;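 further: 0% = cytokine-treated negative control wells and 100% = positive control rescue; higher means more ATP so stronger rescue from cytokine killing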
MPTP block – blocks calcium-induced mitochondrial swelling; isolated mouse mitochondria, Ca2+ swelling absorbance, 30 min; inhibition, % at 10 µM; 360,000 compounds, 1.4% hits; AID 602449;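 active means inhibition of 50% or more, scaled per plate between neutral and stimulator controls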;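 further: 0% = DMSO wells given calcium and 100% = 1 mM EGTA wells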
Mdm2-MdmX conf – human Mdm2/MdmX binding inhibition, confirmed. shares compounds with Mdm2 MdmX PPI. luminescent assay. inhibition, % at 8 µM. 10,000 compounds, 55% hits; in the data active means inhibition above about 40%
Full FLuc ctr – full-length luciferase inhibition in Mdm2/MdmX counter-screen; shares compounds with Mdm2 MdmX PPI; SaOS-2 full-length luciferase counterscreen, luminescence; inhibition, % at 8 µM; 6,200 compounds, 77% hits;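 active means mean inhibition at 8 µM reaching about 37%, which flags the compound as non-specific, limit read from the data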;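 further: p53-null SaOS-2 cells with luciferase driven by a doxycycline-inducible promoter; compound on cells about two nights before reading with doxycycline added after day one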
The depositor's hits bear a star; / = no result shown.

SMILES	Mdm2 MdmX PPI	CSC inhib	NR3A LBD binder	SKKanGAS inh	Beta apoptosis	MPTP block	Mdm2-MdmX conf	Full FLuc ctr
CC1CCCC(C)N1/N=C/c1c[nH]c2ccc(Br)cc12 (configuration not stated)	52*	/	-7	0	4	12	27	/
CCOc1cccc(C2NCc3ccccc3-n3cccc32)c1O (configuration not stated)	18	-4	-10	9	-3	1	/	/
COc1cc2c3c(c1OC)Oc1ccc(cc1)C[C@H]1c4c(cc(OC)c(OC)c4Oc4ccc(cc4)C[C@@H]3N(C)CC2)CCN1C	100*	/	0	/	/	5	74*	35
C[C@]12CC[C@H]3[C@@H](CC[C@]4(O)C[C@@H](O)CC[C@]34C=O)[C@@]1(O)CC[C@@H]2C1=CC(=O)OC1	69*	101*	-1	/	0	-1	69*	28
CC1=C2CCC3C(CCC4=CC(=O)CCC43C)C2CC1 (configuration not stated)	/	/	-1	/	/	1	/	/
FC(F)(F)c1ccc2c(c1)N(CCCN1CCN(CCCl)CC1)c1ccccc1S2	61*	44	-26	11	4	14	23	/
CC1=NN(Cc2c[nH]c3ccccc23)C(C)(C)C1	-19	-16	0	-13	-19	0	/	/
COc1cc2c(c(OC)c1OC)-c1ccc(O)cc1C(NC(C)=O)CC2 (configuration not stated)	/	/	-1	/	/	-3	/	/
CC(=O)O[C@@]12CO[C@@H]1C[C@H](OC1OCC(O)C(O)C1O)[C@@]1(C)C(=O)[C@H](O)C3=C(C)[C@@H](OC(=O)[C@H](O)[C@@H](NC(=O)c4ccccc4)c4ccccc4)C[C@@](O)([C@@H](OC(=O)c4ccccc4)C12)C3(C)C (some centres not stated)	53*	42	-2	2	11	-2	39	59*
COc1ccc(C2=NCc3nnc(C)n3-c3ccc(Cl)cc32)cc1Cl	65*	37	-1	6	0	0	28	/
COc1cc(/C=C2\C(=O)NC(=O)N(c3ccccc3)C2=O)cc(OC)c1OC	33	-2	-2	2	-11	-5	/	/
CCCCCCCCCCCCCCCC[N+](C)(C)C	90*	102*	-11	103*	117*	4	76*	9
Cc1cccc(CCNCc2cc3cc(C)cc(C)c3[nH]c2=O)c1	-1	7	2	6	1	-2	/	/
O=C1/C(=C/c2ccccc2)C[C@@]2(O)[C@H]3Cc4ccc(O)c5c4[C@@]2(CCN3CC2CC2)C1O5 (some centres not stated)	100*	/	1	/	/	-2	100*	51*
COc1cc2c(c(OC)c1OC)-c1ccc(O)cc1[C@@H](NC(C)=O)CC2	63*	4	-2	-3	59	-1	65*	107*
COc1cc2c(cc1OC)-c1c(OC)c(OC)c(OC)c3ccnc(c13)C2=O	72*	37	-7	13	89*	/	44*	24
CCC1CCC(C)N(N=O)C1 (configuration not stated)	/	/	-2	/	/	-5	/	/
O=C(CCC(=O)N1CC2C[C@@H](C1)Cn1c2cccc1=O)NCCc1ccccc1	-15	-2	2	2	/	-4	/	/
CC[C@H](C)[C@@H]1O[C@@]2(C=CC1C)CC1C[C@@H](CC=C(C)C(O[C@H]3CC(OC)C(O[C@H]4CC(OC)C(O)C(C)O4)C(C)O3)C(C)C=CC=C3CO[C@@H]4C(O)C(C)=C[C@@H](C(=O)O1)[C@]34O)O2 (some centres not stated)	85*	103*	/	/	17	/	15	/
Cc1c2ccncc2c(C)c2c1[nH]c1ccccc12	98*	109*	-11	86*	119*	3	92*	2
O=C(CCC(=O)N1C[C@H]2C[C@@H](C1)c1cccc(=O)n1C2)NCc1ccccc1	-4	-2	-4	-1	/	1	/	/
O=C1NC(=O)N(Cc2ccc(F)cc2)C(=O)/C1=C\C=C\c1ccco1	9	13	2	-6	-2	1	/	/
COc1ccc(O)c2c(=O)c3c(OC)cc4c(c3oc12)C1C=COC1O4 (configuration not stated)	74*	36	0	28	24	-2	63*	42*
CC12CCC3C(CC=C4CC(O)CCC43C)C1C/C(=C\c1cccc(F)c1)C2=O (configuration not stated)	60*	31	5	17	3	0	20	/
CCC1CCCCN1CC(=O)c1ccc(OC(F)F)cc1 (configuration not stated)	-7	3	2	-2	-6	0	/	/
CC12CCC3C(CCC4(O)CC(O)CCC34C=O)C1(O)CCC2C1=CC(=O)OC1 (configuration not stated)	/	/	5	/	/	0	/	/
c1ccc(Nc2ccc3ccccc3c2)cc1	/	/	-12	/	/	3	/	/
O=c1[nH]c(=S)[nH]c(O)c1N=Nc1ccc2c(c1)OCCO2	-1	8	-1	-8	35	1	/	/
O=C(CCc1nnc2ccc(NCc3ccccc3)nn12)N1CCC2(CC1)OCCO2	24	18	-1	-9	-1	-1	/	/
N[C@@H](Cc1ccc(N(CCCl)CCCl)cc1)C(=O)O	68*	30	-3	/	11	-1	40	36*

High-throughput results deposited in PubChem BioAssay by several laboratories.
